Screening data (PubChem)
FAS-TE inh: inhibitors of human fatty acid synthase thioesterase domain; inhibition, % at 15 µM; 0.67% of 360,000 active; recombinant FAS-TE, OMFH fluorogenic substrate, fluorescence endpoint; P49327;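 active means compounds whose normalised, plate-corrected inhibition of enzyme fluorescence in the single-dose primary screen is 50% or more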
NR3A LBD binder: NR3A (human) ligand-binding domain modulation | NR3A LBD differential scanning fluorimetry, Tm shift; 0% = protein alone, 100% = glycine-bound protein | 2.5% of 340,000 active | Tm shift relative to glycine control, % at 25 µM | AID 1259313;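 active means melting temperature shift of at least 10% of the positive control shift, at one fixed dose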
MPTP block: permeability transition pore inhibition; isolated mouse mitochondria, Ca2+ swelling absorbance, 30 min; inhibition, % at 10 µM; 1.4% of 360,000 active;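 active means inhibition of 50% or more, scaled per plate between neutral and stimulator controls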
p-CIP stab down: p/CIP protein destabilization. 0.01% of 290,000 active. F442A p/CIP-EGFP cells, EGFP fluorescence, 16 h. decrease of EGFP signal, % at 10 µM. Q05BA5;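 active means EGFP signal decrease of at least 30% at 10 µM or well 3 SD below plate mean, unless failing retest; inactive means the rest, including hits failing retest or dose response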
Target sequence (Q05BA5 1-1403): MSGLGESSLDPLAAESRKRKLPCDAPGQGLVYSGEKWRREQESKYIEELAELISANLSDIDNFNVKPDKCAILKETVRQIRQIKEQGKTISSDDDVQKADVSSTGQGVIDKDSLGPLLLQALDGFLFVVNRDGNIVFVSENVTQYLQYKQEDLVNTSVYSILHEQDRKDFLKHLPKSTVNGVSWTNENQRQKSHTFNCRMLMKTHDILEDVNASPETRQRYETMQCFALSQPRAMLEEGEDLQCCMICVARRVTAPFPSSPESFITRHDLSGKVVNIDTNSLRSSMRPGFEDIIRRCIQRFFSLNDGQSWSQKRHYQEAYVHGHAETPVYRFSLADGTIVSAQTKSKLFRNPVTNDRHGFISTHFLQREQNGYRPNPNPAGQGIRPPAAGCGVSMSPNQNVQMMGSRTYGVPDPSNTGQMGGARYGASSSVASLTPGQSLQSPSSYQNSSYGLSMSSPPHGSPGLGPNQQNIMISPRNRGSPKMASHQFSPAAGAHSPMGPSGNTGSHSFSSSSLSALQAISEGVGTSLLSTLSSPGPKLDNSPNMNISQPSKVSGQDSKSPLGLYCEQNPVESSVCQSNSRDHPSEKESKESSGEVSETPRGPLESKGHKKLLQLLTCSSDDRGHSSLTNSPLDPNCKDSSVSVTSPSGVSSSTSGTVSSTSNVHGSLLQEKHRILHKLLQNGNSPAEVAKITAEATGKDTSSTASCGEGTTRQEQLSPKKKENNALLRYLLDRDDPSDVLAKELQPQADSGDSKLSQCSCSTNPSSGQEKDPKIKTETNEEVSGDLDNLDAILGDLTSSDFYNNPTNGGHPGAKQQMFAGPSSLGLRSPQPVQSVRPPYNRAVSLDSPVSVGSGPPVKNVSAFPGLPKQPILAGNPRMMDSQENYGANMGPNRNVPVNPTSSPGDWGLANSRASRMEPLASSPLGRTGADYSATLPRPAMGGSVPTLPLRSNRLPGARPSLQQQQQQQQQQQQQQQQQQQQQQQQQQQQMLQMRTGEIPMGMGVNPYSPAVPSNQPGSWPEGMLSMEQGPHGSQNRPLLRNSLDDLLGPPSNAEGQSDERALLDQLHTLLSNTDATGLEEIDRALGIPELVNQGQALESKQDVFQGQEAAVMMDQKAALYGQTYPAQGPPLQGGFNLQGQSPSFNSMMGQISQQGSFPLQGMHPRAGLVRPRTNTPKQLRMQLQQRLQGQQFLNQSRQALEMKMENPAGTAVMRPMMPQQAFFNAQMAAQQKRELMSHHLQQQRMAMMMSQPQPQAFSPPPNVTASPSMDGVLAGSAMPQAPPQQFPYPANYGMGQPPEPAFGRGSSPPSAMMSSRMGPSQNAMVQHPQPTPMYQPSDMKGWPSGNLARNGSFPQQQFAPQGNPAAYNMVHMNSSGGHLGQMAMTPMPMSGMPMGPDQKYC
beta cell repl: MIN6 beta-cell proliferation induction; MIN6 cells proliferation, ATPlite luminescence, 48 h; cells starved in 0.2% serum; 100% = growth in 10% serum; proliferation, % at 10 µM; 0.29% of 330,000 active; AID 2380;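 active means compounds whose signal lies at least 3.5 SD above the mean of all wells on their plate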
MPTP counter: mitochondrial membrane potential, counter-screen; shares compounds with MPTP block; 78% of 5,000 active; isolated mitochondria, Rhodamine 123 fluorescence; inhibition, % at 10 µM; in the data active means inhibition above about 22%
MPTP swell DR: MPTP inhibition, dose response swelling confirmation; shares compounds with MPTP block; isolated mitochondria swelling, absorbance; IC50, µM; 58% of 780 active; in the data active means IC50 below about 20 µM
MPTP counter DR: counter-screen for mitochondrial permeability transition pore inhibitors, dose response; isolated mitochondria counterscreen, fluorescence read-out; shares compounds with MPTP block; IC50, µM; 49% of 780 active; in the data active means IC50 below about 80 µM
Numbers stand for hits; n = inactive; x = not tested or not shown. Hits are enriched below; roughly 4.1% of the tested compounds scored in any of these assays.

SMILES | FAS-TE inh | NR3A LBD binder | MPTP block | p-CIP stab down | beta cell repl | MPTP counter | others
CCOc1ccc(Oc2ccccc2NS(=O)(=O)c2ccc(CCC(=O)O)cc2)cc1 | n | n | n | x | n | x
N=C1/C(=C/c2cccs2)C(=O)N=C2SN=C(SCc3ccccc3)N12 | n | n | 86 | n | n | 71
CCC(=NC(C)c1ccccc1)c1c(O)n(C)c(=O)n(C)c1=O (stereo not given) | n | n | 67.0 | n | n | 33.0
Cc1ccc(NC(=S)NC(NC(=O)N(C)C)C(Cl)(Cl)Cl)cc1 (stereo not given) | n | n | n | n | n | x
CC(C)C(NC(=O)OCc1ccccc1)C(=O)NC(Cc1c[nH]c2ccccc12)C(=O)O (stereo not given) | n | x | n | x | x | x
COC(=O)C1(CC2CC(c3cccc(Br)c3)=NO2)CCN(C(=O)OC(C)(C)C)CC1 (stereo not given) | n | n | 53.7 | n | n | 57.2
CCc1ccc2c(c1)cc(CN(C(=S)Nc1ccc(Cl)cc1)C1CC1)c1nnnn12 | n | n | 146.4 | n | n | n | MPTP swell DR=n;MPTP counter DR=n
COc1ccc(C(C)=O)cc1CSc1nc2cc(C(=O)O)ccc2c(=O)n1Cc1ccccc1 | n | n | n | n | n | x
CSc1nc(N)nc2c1ncn2CC(=O)N1CCN(Cc2c(C)cc(C)cc2C)CC1 | n | n | 86.2 | x | n | 77.5
Cc1ccc2sc(N(CCCN(C)C)C(=O)c3ccc(S(=O)(=O)N4CCc5ccccc5C4)cc3)nc2c1C | n | 14.1 | 89.7 | x | n | n | MPTP swell DR=n;MPTP counter DR=n
CN1C(=O)[C@H]2[C@@H](c3ccc(C(F)(F)F)cc3)N[C@]3(CCCN(Cc4ccc(Br)cc4)C3=O)[C@H]2C1=O | n | x | n | x | x | x
O=[N+]([O-])c1ccc(N2CCN(C(=S)Nc3cccc(F)c3)CC2)cc1 | n | n | 55 | n | n | 58
O=C(Nc1ccc(Cl)c(Cl)c1)C1=Cc2ccccc2OC1 | n | 19 | 89 | n | n | 92
Cc1cc(Nc2cccc(O)c2)c2ccccc2n1 | x | x | x | n | n | x
Nc1nonc1C(=O)NCCN=Cc1cc(Cc2ccccc2)cc(Br)c1O | n | n | 64 | n | n | 31
Nc1nc2ccccc2cc1C(=O)NCc1ccc(Cl)cc1Cl | n | x | 67 | x | x | 97
Cc1nc2cc(NC(=O)NCc3ccc4c(c3)OCO4)ccc2o1 | n | x | n | n | n | x
COc1ccc(CN2CC(=O)N3[C@H]4c5cc(C)ccc5OC[C@@H]4[C@H](c4ccccc4)[C@]3(C)C2=O)cc1 | n | n | n | x | n | x
Cc1ccc(C(=O)NCCc2sc(C)nc2C)cc1 | n | n | n | n | n | x
CSc1nc(Oc2ccc3ccccc3c2)c2ccccc2n1 | n | n | 80.2 | n | n | n | MPTP swell DR=9.44;MPTP counter DR=n
CC(/C=C1\SC(=S)N(CC(=O)O)C1=O)=C\c1ccccc1 | n | n | n | n | n | x
N=c1n(CCN2CCOCC2)c2ccccc2n1CC(O)COc1ccccc1 (stereo not given) | n | n | n | n | n | x
CCOC(=O)[C@H]1[C@H]2COc3ccc(C)cc3[C@@H]2N2C(=O)c3ccc(Cl)cc3NC(=O)[C@@]12C | n | n | n | x | n | x
CC(C)(C)OC(=O)NC1CNNC1=O (stereo not given) | n | n | n | x | n | x
O=C(OCc1cn([C@H]2CN(C(=O)C3CCCCC3)[C@@H](c3ccccc3)C[C@@H]2O)nn1)c1ccccc1 | n | x | n | x | x | x
SMILES | FAS-TE inh | NR3A LBD binder | MPTP block | p-CIP stab down | beta cell repl | MPTP counter | others
CC(=O)Nc1ccc(CN2CCN(CCc3ccccc3)C(CCO)C2)cc1 (stereo not given) | n | n | n | n | n | x
Cc1oc(-c2cccc(Cl)c2)nc1CN1CCCC(C(=O)NC(C)c2ccc3c(c2)OCCO3)C1 (stereo not given) | n | n | 51 | n | n | n | MPTP swell DR=12;MPTP counter DR=20
Cc1ccc(CN2CC(N3CCCCC3)CS2(=O)=O)cc1 (stereo not given) | n | x | n | x | x | x
Cc1ccc(/C=C2/SC(=S)N(CCCC(=O)Nc3cc([N+](=O)[O-])ccc3O)C2=O)cc1 | n | n | 64 | n | n | n | MPTP swell DR=4.6;MPTP counter DR=<2.5
COc1ccc(S(=O)(=O)NNC(=O)C2Cc3c(ccc4ccccc34)O2)cc1 (stereo not given) | n | n | 80.0 | n | n | 54.5
O=C(CN1C(=O)C(c2ccc(F)cc2)=NC12CCCC2)Nc1ccc(F)cc1 | n | n | 60 | n | n | 53
COC(=O)c1ccc(Nc2cc(C)nc3ccc(C)cc23)cc1 | n | n | n | n | n | x
COc1ccc(CN2C(=O)CS/C2=N/N=C/c2ccccc2)cc1 | n | n | 67.3 | n | n | 65.4
O=C(/C(=N\Nc1ccc([N+](=O)[O-])cc1)Sc1nnnn1-c1ccccc1)c1ccccc1 | n | n | 94 | n | n | 90
OC(COCc1ccc2c(c1)OCO2)CN1CCN(Cc2ccccc2)CC1 (stereo not given) | n | n | n | n | n | x
CC(=O)NC(NC(=S)Nc1ccc(N=Nc2ccccc2C)cc1C)C(Cl)(Cl)Cl (stereo not given) | n | n | 88 | n | n | 63
COc1ccc(NC(=O)CC2C(=O)N(c3ccc(Cl)cc3)C(=S)N2CCc2ccccn2)cc1 (stereo not given) | n | n | n | n | n | x
Cc1cccc(C(=O)N2CCc3cc(-c4csc(NC(=O)CN5CCCC5)n4)ccc32)c1 | n | n | 86 | n | n | n | MPTP swell DR=n;MPTP counter DR=37
CC(=O)c1ccc(N2CCN(S(=O)(=O)c3ccc4c(c3)CC(C)N4C(C)=O)CC2)cc1 (stereo not given) | n | n | n | n | n | x
CCCOc1ccc(/C=C/C(=O)Nc2ccc([N+](=O)[O-])cc2)cc1 | n | 27 | 82 | n | n | 86
COc1ccc(C(NC(=O)C2CCN(CCOc3ccc(Cl)cc3)CC2)c2cccs2)cc1 (stereo not given) | n | x | n | x | x | x
COc1ccc(-c2nc(NC(C)=O)sc2-c2ccccc2)cc1 | n | n | 82 | n | n | n | MPTP swell DR=n;MPTP counter DR=n
CN1C(=O)CSC1=Nc1ccc(F)cc1 | n | n | n | n | n | x
Cc1ccc(C)c(S(=O)(=O)C(C#N)c2nc3ccccc3nc2N2CC(C)OC(C)C2)c1 (stereo not given) | n | n | 78 | n | n | 76
CCN(CC)CCNCC1C(=O)O[C@@H]2C[C@@]3(C)CCC[C@H](C)C3=C[C@H]12 (stereo not given in full) | n | n | n | n | n | x
Cc1c(C(=O)NCc2ccc3c(c2)OCCO3)sc(=O)n1Cc1ccccc1C(F)(F)F | n | x | n | x | x | x
O=S(=O)(NCC(c1ccc2c(c1)OCO2)N1CCOCC1)c1ccc(Br)cc1 (stereo not given) | n | n | n | x | n | x
CCN1CCN(c2ncc(C(=O)Nc3cc(Cl)c(OC)cc3OC)c3ccccc23)CC1 | n | n | n | n | x | x
Nc1nc(Cl)cc(NCCc2ccc(O)cc2)n1 | n | n | n | n | n | x
O=C(/C=C/c1ccccc1)NC(NC(=S)Nc1cccc(Cl)c1)C(Cl)(Cl)Cl (stereo not given) | n | 29 | 93 | n | n | 84
CCCCCCC(=O)N1CCC(c2nc3c(nnn3Cc3ccccc3Cl)c(=O)[nH]2)CC1 | n | n | n | n | n | x
N#CC(c1cccc(Cl)c1)c1ccc2c(C(F)(F)F)cc(C(F)(F)F)nc2n1 (stereo not given) | n | n | 114.2 | n | n | 89.5
CCN1C(=O)CSC1=NC1C2CC3CC(C2)CC1C3 (stereo not given) | n | n | 77 | n | n | n | MPTP swell DR=8.1;MPTP counter DR=36
C[C@@]12C(=O)N(Cc3ccccc3)CC(=O)N1[C@H]1c3cc(Cl)ccc3OC[C@@H]1[C@@H]2c1ccccc1 | n | n | n | x | n | x
